Measurements reported in PubChem BioAssay.
Results filed as inconclusive are left out. Calls of active or inactive are those of the source. Unless noted, the limit is not given here; nearly all actives have AC50 up to about 30 µM.

Test: growth inhibition of DIPG glioma cells, dose response, cell-based, JHH-DIPG-1, MIPE4.0, CellTiter-Glo, qHTS (AID 1347062; cut-off not given, nearly all actives have AC50 up to about 27 µM;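 as to AC50: cells exposed to compound for two days before readout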)
Details: JHH-DIPG-1 viability, CellTiter-Glo ATP luminescence

Compound | AC50 | outcome
CNC(=O)c1ccc(Nc2cc(Nc3ccccc3S(=O)(=O)C(C)C)c3cc[nH]c3n2)nc1 | 14.8 µM (active) | 
COc1ccc(CC2SC(=O)NC2=O)cc1C(=O)NCc1ccc(C(F)(F)F)cc1 (configuration not stated) |  | inactive
Cc1nc2c([nH]1)CCN(C(=O)c1ccc(NC(=O)c3ccccc3-c3ccccc3)cc1)c1ccccc1-2 |  | inactive
O=C(C=CC#Cc1cccc(NS(=O)(=O)c2ccccc2)c1)NO | 9.35 µM (active) | 
Nc1ncnc2c1ncn2[C@@H]1O[C@@H](CO)[C@H](O)[C@@H]1O |  | inactive
C[C@H](NCc1ccc2c(c1)nc(NC(=O)c1ccc(-c3cn[nH]c3)s1)n2CCc1ccccc1)C(C)(C)C | 1.05 µM (active) | 
CC(C)C(=O)Oc1ccc(CO)cc1[C@H](CCN(C(C)C)C(C)C)c1ccccc1 |  | inactive

Test: growth inhibition of DIPG glioma cells, dose response, cell-based, SU-DIPG-IV, MIPE4.0, CellTiter-Glo, qHTS (AID 1347063);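 also: compound exposure lasted 48 hours before the viability readout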
Details: SU-DIPG-IV viability, CellTiter-Glo ATP luminescence

Compound | outcome | AC50
C/C(=C\C(=O)Nc1ccccc1C(=O)O)c1ccc2ccccc2c1 | inactive | 
O=C(O)C1=NC(C(=O)O)CC(/C=C/N2c3cc(O)c(OC4OC(CO)C(O)C(O)C4O)cc3CC2C(=O)O)=C1 (configuration not stated) | inactive | 
O=C(O)c1cc(O)c2c(c1)C(=O)c1cccc(O)c1C2=O | inactive | 
CC(=O)N1CCN(c2ccc(OCc3nn(C)c(C)c3-c3cccc4c(CCCOc5cccc6ccccc56)c(C(=O)O)n(Cc5cccnc5)c34)cc2)CC1 |  | 1.66 µM (active)
CC1COC2(CCN(c3nc(=O)c4cc(C(F)(F)F)cc([N+](=O)[O-])c4s3)CC2)O1 (configuration not stated) | inactive | 
CN(C)c1nc(Cc2ccc(NC(=O)c3ccc(C(F)(F)F)cc3)cc2)nc(N(C)C)c1CC(=O)O | inactive | 
CN1[C@@H]2CC(OC(=O)[C@@H](CO)c3ccccc3)C[C@H]1[C@H]1O[C@H]12 (some centres not stated) | inactive | 
CO/N=C(/C(=O)N[C@@H]1C(=O)N2C(C(=O)O)=C(Cn3ccc(=N)n3CCO)CS[C@H]12)c1csc(N)n1 | inactive | 
Nc1nc(F)nc2c1ncn2[C@@H]1O[C@H](CO)[C@@H](O)[C@H]1O |  | 0.264 µM (active)
C=C1/C(=C\C=C2/CCC[C@]3(C)[C@@H]([C@H](C)/C=C/[C@H](C)C(C)C)CC[C@@H]23)C[C@@H](O)C[C@@H]1O |  | 5.9 µM (active)
CC(C)(O)Cn1c(NC(=O)c2ccc(-c3cn[nH]c3)s2)nc2cc(CN3CCOCC3)ccc21 |  | 1.48 µM (active)
CC(C)(C)OC(=O)N[C@H]1CCCCC/C=C\[C@@H]2C[C@@]2(C(=O)NS(=O)(=O)C2CC2)NC(=O)[C@@H]2C[C@@H](OC(=O)N3Cc4cccc(F)c4C3)CN2C1=O | inactive | 
CC(NCc1ccc2c(c1)nc(NC(=O)c1ccc(-c3cn[nH]c3)s1)n2CC(C)(C)O)C(C)(C)C (configuration not stated) |  | 0.833 µM (active)
O=C(NNC(=O)c1ccc(CNS(=O)(=O)c2ccc(F)c(Cl)c2)cc1)c1ccccc1 | inactive | 
Nc1nc(=O)n([C@H]2CSC(CO)O2)cc1F (some centres not stated) | inactive | 
C=C1C[C@@]2(O)O[C@@]3(C[C@H]2C(C)C)[C@@H](C)CC[C@@H]13 | inactive | 
CCCCCCCCCCCCCC(=O)N[C@H](CO)[C@H](O)c1ccc([N+](=O)[O-])cc1 |  | 4.69 µM (active)
C[C@]12CC[C@H](O)CC1=CCC1C2CC[C@]2(C)C(n3cnc4ccccc43)=CCC12 (some centres not stated) | inactive | 
OC[C@H]1O[C@@H](OCCc2ccc(O)cc2)[C@H](O)[C@@H](O)[C@@H]1O | inactive | 
CC[C@H]1OC(=O)[C@H](C)[C@@H](O[C@H]2C[C@@](C)(OC)[C@@H](O)[C@H](C)O2)[C@H](C)[C@@H](O[C@@H]2O[C@@H](C)C[C@H](N(C)C)[C@H]2O)[C@](C)(O)C[C@@H](C)C(=O)[C@H](C)[C@@H](O)[C@]1(C)O | inactive | 

Compound | outcome | AC50
Cc1ccnc(NS(=O)(=O)c2ccc(NC(=O)Nc3ccc(S(=O)(=O)Nc4nccc(C)n4)cc3)cc2)n1 |  | 14.8 µM (active)
CC(C)(C)COc1ccc(-n2cc(C(=O)O)cn2)cc1C#N | inactive | 
Nc1n[nH]c2nnc(-c3c(-c4ccccc4)nn4ccccc34)cc12 |  | 0.209 µM (active)
CCC(CC)[C@H](NC(C)=O)[C@@H]1[C@H](O)[C@@H](C(=O)O)C[C@H]1N=C(N)N | inactive | 
CCCCCNC(=O)N1CCC(CN(Cc2ccc(Cl)cc2)Cc2ccc([N+](=O)[O-])s2)C1 (configuration not stated) |  | 23.5 µM (active)
c1nc2nc(Nc3ccc(N4CCOCC4)cc3)nc(NC3CCCCC3)c2[nH]1 |  | 14.8 µM (active)
CCC(C)CCCCC(=O)N[C@@H](CCN)C(=O)NC(C(=O)N[C@H](CCN)C(=O)N[C@@H]1CCNC(=O)C([C@@H](C)O)NC(=O)[C@@H](CCN)NC(=O)[C@@H](CCN)NC(=O)[C@@H](CC(C)C)NC(=O)[C@H](Cc2ccccc2)NC(=O)[C@H](CCN)NC1=O)[C@@H](C)O (some centres not stated) | inactive | 
Nc1ccn([C@H]2CS[C@@H](CO)O2)c(=O)n1 | inactive | 
CN(C)CCCNC(=O)c1ccc(-c2cc(O)c3ncccc3c2)cc1 | inactive | 
NC1CCC(Nc2nc(Nc3ccc(C(=O)N4CCCCC4)cc3)c3ncn(-c4cccc(F)c4)c3n2)CC1 (configuration not stated) | inactive | 
N#CC(=C(O)c1ccc(Cl)cc1Cl)c1nc2cc(Cl)ccc2c(=O)[nH]1 | inactive | 
Cc1cnn(C)c1C(=O)Nc1cc(Nc2ccc3c(/C=C/c4ccccn4)n[nH]c3c2)ccc1F |  | 14.8 µM (active)
COC1=C2C[C@@H](C)C[C@H](OC)[C@H](O)[C@@H](C)/C=C(\C)[C@H](OC(N)=O)[C@@H](OC)/C=C/C=C(\C)C(=O)NC(=CC1=O)C2=O |  | 0.526 µM (active)
CNC(=O)c1ccc(Nc2cc(Nc3ccccc3S(=O)(=O)C(C)C)c3cc[nH]c3n2)nc1 |  | 11.8 µM (active)
COc1ccc(CC2SC(=O)NC2=O)cc1C(=O)NCc1ccc(C(F)(F)F)cc1 (configuration not stated) | inactive | 
Cc1nc2c([nH]1)CCN(C(=O)c1ccc(NC(=O)c3ccccc3-c3ccccc3)cc1)c1ccccc1-2 | inactive | 
O=C(C=CC#Cc1cccc(NS(=O)(=O)c2ccccc2)c1)NO |  | 4.18 µM (active)
Nc1ncnc2c1ncn2[C@@H]1O[C@@H](CO)[C@H](O)[C@@H]1O | inactive | 
C[C@H](NCc1ccc2c(c1)nc(NC(=O)c1ccc(-c3cn[nH]c3)s1)n2CCc1ccccc1)C(C)(C)C |  | 1.32 µM (active)
CC(C)C(=O)Oc1ccc(CO)cc1[C@H](CCN(C(C)C)C(C)C)c1ccccc1 | inactive | 
